Data published in PMC4336329 (PLoS ONE, 2015).
The campaign covered roughly 310,000 compounds. About 2,200 (0.71%) showed an effect of 50% or more. Effects have a minus sign here. This excerpt belongs to a sample that is enriched for strong results.

These compounds were tested against human ether-à-go-go-related gene (hERG) potassium channel (human, UniProt Q12809) (assay: primary screen, population patch clamp on CHO cells stably expressing hERG; higher = less effect of the substance).
Method: Briefly, Chinese hamster ovary (CHO) cells stably expressing the hERG channel were dislodged from tissue culture flasks and dispensed into PPC plates. […] During the recording, background leak currents were estimated by a 100 ms step to -80 mV from an initial holding potential of -70 mV and subtracted from the subsequent current measurement. The campaign was conducted in two phases using slight differences in recording protocol. In the first phase, the initial voltage pulse used a 100 ms step to -30 mV from a holding potential of -70 mV, a 2 s conditioning step to +25 mV, and a 2 s test step to -30 mV. During the second phase of the screen, the potential during the conditioning step was raised to +45 mV. In both phases of the campaign, a secondary voltage pulse was applied using the same parameters as the second phase initial pulse. The initial and secondary pulses were applied in the absence of compound, and upon application of 1 μM and 10 μM test concentrations. Small molecule effects on hERG current density were quantified by […].

Sequence of human ether-à-go-go-related gene (hERG) potassium channel (Q12809 whole entry, looked up): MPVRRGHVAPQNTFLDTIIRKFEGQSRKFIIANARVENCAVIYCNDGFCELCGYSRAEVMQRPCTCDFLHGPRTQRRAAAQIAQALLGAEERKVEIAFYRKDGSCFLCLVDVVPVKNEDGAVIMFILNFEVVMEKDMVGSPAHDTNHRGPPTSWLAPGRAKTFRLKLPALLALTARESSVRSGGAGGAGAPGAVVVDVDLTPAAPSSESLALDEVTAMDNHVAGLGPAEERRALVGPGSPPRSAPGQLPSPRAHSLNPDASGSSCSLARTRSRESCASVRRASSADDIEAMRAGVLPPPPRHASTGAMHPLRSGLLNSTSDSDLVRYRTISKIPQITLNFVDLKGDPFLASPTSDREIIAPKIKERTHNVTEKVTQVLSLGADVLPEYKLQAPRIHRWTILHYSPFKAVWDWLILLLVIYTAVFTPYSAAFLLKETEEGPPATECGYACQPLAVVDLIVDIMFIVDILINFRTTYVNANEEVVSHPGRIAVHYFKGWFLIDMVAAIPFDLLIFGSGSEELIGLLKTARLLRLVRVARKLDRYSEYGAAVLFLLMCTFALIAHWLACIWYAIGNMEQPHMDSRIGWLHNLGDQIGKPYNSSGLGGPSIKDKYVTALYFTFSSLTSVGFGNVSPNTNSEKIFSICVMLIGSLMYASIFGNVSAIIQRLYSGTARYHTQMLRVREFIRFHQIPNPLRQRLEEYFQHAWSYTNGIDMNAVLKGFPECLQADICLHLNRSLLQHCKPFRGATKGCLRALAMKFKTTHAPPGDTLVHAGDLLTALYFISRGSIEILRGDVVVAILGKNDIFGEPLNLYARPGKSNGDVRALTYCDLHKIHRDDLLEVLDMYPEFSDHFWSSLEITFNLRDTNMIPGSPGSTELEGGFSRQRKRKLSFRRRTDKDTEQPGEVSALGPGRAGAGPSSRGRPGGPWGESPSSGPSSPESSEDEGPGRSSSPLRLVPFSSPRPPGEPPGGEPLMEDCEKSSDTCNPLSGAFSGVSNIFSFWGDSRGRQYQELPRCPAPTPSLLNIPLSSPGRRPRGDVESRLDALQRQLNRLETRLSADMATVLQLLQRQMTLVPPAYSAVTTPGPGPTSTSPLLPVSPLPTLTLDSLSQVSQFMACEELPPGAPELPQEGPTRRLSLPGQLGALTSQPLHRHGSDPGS

Compound	hERG current change (%, negative = inhibition) at 1uM [%]
CN1C(=O)/C(=C\c2cc(Br)cs2)c2ccccc21	12.7
COc1ccccc1NS(=O)(=O)c1cc(NC(=O)C2CC2)ccc1N1CCOCC1	19.5
COC(=O)C1=C(C(=O)OC)SC2(S1)C(C(=O)OC)=C(C(=O)OC)SC1=C2c2cc(C)ccc2NC1(C)C	11
O=C(Nc1ccnn1C1CCN(C2CCCC2)CC1)c1ccccc1	13.3
Cc1ccc(CN2CCN(Cc3cccn3-c3ccc(Cl)cn3)CC2CCO)o1 (stereo not drawn)	0.259
COCCn1c(SCC(=O)N(C)C2CCS(=O)(=O)C2)nc2ccccc2c1=O (stereo not drawn)	4.99
COCCn1c(SCC(=O)c2c[nH]c3ccccc23)nnc1-c1ccncc1	7.84
COC(=O)[C@H]1C[C@H](C(=O)O)[C@@H](C)C1(C)C	9.34
CCOc1ccc(/C=C(/NC(=O)c2ccc(Cl)cc2)C(=O)O)cc1OCC	-4.42
CS(=O)(=O)NCc1nnc(SCc2c(F)cccc2Cl)o1	-1.52
O=C(Nc1c(C(=O)N2CCN(c3ccccn3)CC2)oc2ccccc12)c1ccc([N+](=O)[O-])cc1	-4.07
CCCOC(=O)c1ccc(NC(=O)/C=C/c2cccs2)cc1	7.88
COc1ccc(OC)c(NC(=O)NC2CCCCCCC2)c1	9.24
CCOC(=O)C1(CCOc2ccccc2)CCN(Cc2cccc(OCCO)c2)CC1	-84.4
O=C1N(Cc2cccc(Cl)c2)C[C@@H]2C[C@@H](c3cccc4cccnc34)N3CCC[C@@]123	-63.8
CCCCOC(=O)c1nc(Cl)c(Cl)c(N)c1Cl	12
O=C(O)c1cc(NC(=O)c2ccc3c(c2)C(=O)N(Cc2ccccc2)C3=O)cc(C(=O)O)c1	11.7
CC1CCN(CCCCOc2ccc([N+](=O)[O-])cc2)CC1	-77.8
Cc1ccc(CNC(=O)CN(Cc2ccccc2)S(C)(=O)=O)cc1	-3.4
CN1CCN(CC(O)COC(c2ccc(Cl)cc2)c2ccc(Cl)cc2)CC1.Cl (stereo not drawn)	-47.8
Cc1ccc(S(=O)(=O)N(C)Cc2ccc(-c3nnc4n3CCC4)cc2)cc1	0.889

Compound	hERG current change (%, negative = inhibition) at 1uM [%]
COC(=O)c1ccc(CN2CCC(CO)(Cc3ccc(OC)cc3)CC2)cc1	-35.1
COc1cc(NC(=O)CN2CCCCCC2)cc(OC)c1	13.5
CC(C)CN1CCC(=O)N([C@H](COc2ccccc2)c2ccccc2)CC1	-64.3
CCOC(=O)c1cnc2ccc(OCC)cc2c1N1CCN(C)CC1.Cl	-15.6
Cl.O=C(NCCCn1ccnc1)c1cc(Cl)cc(Cl)c1	4.65
O=C1CC2(CCN(C(=O)c3cccc(Br)c3)CC2)Oc2ccccc21	-56
Cc1c(C(=O)NCc2ccc3c(c2)OCO3)oc2ccc(S(=O)(=O)N3CCCC3)cc12	19.4
COc1cccc(NC(=O)CN2CCN(CC(=O)Nc3ccccc3Cl)CC2)c1	-21.1
CC1(C)Oc2ccc3ccc(=O)oc3c2C(N2CCCCC2)C1O (stereo not drawn)	0.376
Cn1c(=O)[nH]c(=O)c2c1nc(SCCN1CCOCC1)n2CCCc1ccccc1	-6.15
Cc1cc(C)cc(NC(=O)Cn2nnc(C(=O)NCc3ccccc3Cl)c2N)c1	13.6
COc1ccc(O)c(C2(O)C(=O)c3ccccc3C2=O)c1	14.2
COc1ccc(CC2(CO)CCN(C(C)COc3ccccc3)CC2)cc1 (stereo not drawn)	-68.4
COC(=O)C1=C(C)NC(=O)C1(Nc1nccs1)C(F)(F)F (stereo not drawn)	8.37
CC(CCc1ccc(O)cc1)NCCc1ccc(O)c(O)c1.Cl (stereo not drawn)	2.55
CCOC(=O)N1CCN(CCC(=O)Nc2ccc(OC)cc2OC)CC1	3.55
Cc1cccc2cc(CN(Cc3ccc(F)cc3)C(=O)C(F)(F)F)c3nnnn3c12	30.5
CN1CCCC(C(=O)c2ccc(Cl)cc2)C1 (stereo not drawn)	-2.93
CC1(C)Cc2c(cnn2-c2ccc(F)cc2)C(NC(=O)C2CCC2)C1 (stereo not drawn)	-56.8
CCCCCCCN1C(Nc2ccccc2)=NC[C@@H]1Cc1ccccc1	-79.6
Cc1ccc2nc3c(cc(C(=O)NCCc4ccccc4)c(=N)n3CC3CCCO3)c(=O)n2c1 (stereo not drawn)	-84

Compound	hERG current change (%, negative = inhibition) at 1uM [%]
COc1ccccc1C(=O)C1CCCN(Cc2ccc(Oc3ncccn3)cc2)C1 (stereo not drawn)	-0.388
CCC(=O)OCC(=O)Nc1ccc([N+](=O)[O-])cc1OC	9.97
CCOC(=O)C1CCN(Cc2ccc(Cl)nc2)CC1	11.6
CCCc1ccc(-c2c(C)sc(N)c2C#N)cc1	16.9
COc1ccc(C(=O)N2CCCN(C)CC2)c(OC)c1	11
COc1ccc(N2CCN(CC(O)COC(C)(C)C)CC2)cc1.O=C(O)C(=O)O (stereo not drawn)	12.5
CN1/C(=C\C=C(C#N)C#N)C(C)(C)c2ccccc21	2.94
CSc1ccc(CN(C)CCc2ccccn2)cc1.O=C(O)C(=O)O	-21.3
O=C(Nc1ccc2oc(-c3ccc4ccccc4c3)nc2c1)c1ccc2c(c1)OCCO2	16.3
O=c1[nH]c2ccccc2nc1-c1c[nH]c2ccccc12	17.9
CCCCN(CC)CCCNC(=O)c1ccc(CS(=O)(=O)c2c(Cl)cccc2Cl)o1	-8.53
COc1cc2c(cc1OC)C(=S)NC(C)(C)C2	14.8
COc1ccccc1OCC(O)Cn1c(=N)n(Cc2ccccc2)c2ccccc21.Cl (stereo not drawn)	-39.6
CCCNC(=O)COc1coc(CN2CCN(Cc3ccccc3)CC2)cc1=O	15.2
CC[C@H]1CN(C)CCc2c([nH]c3ccccc23)C(=O)C[C@@H]1/C(=C\OC)C(=O)OC	-53.3
O=[N+]([O-])c1ccc(C(O)CN2CCN(c3ccccc3)CC2)cc1 (stereo not drawn)	-2.31
CC(C)(C)c1nc2ccccc2[nH]1	10.8
O=C(O)COc1ccccc1	14.1
Cc1c(C(=O)Nc2c(F)cccc2F)sc2ncnc(N3CCN(c4ccccc4)CC3)c12	4.01
Cl.OC(COc1ccc(Cl)cc1)CN1CCCCC1 (stereo not drawn)	-29.8
O=C(Nc1ccnn1C1CCN(CC(O)CO)CC1)C1CCCC1 (stereo not drawn)	12.5

Compound	hERG current change (%, negative = inhibition) at 1uM [%]
CCCCCCCOC(=O)c1nc(Cl)c(Cl)c(N)c1Cl	0.504
COc1ccc(/C=C2\CCCC3C2=NN(C(=O)CSc2ncn[nH]2)C3c2ccc(OC)cc2)cc1 (stereo not drawn)	16.5
CCCCC(=O)Nc1cccc(NC(=O)c2cccnc2Cl)c1	6.85
CCCN1CCC(=O)N([C@H](CSc2ccc(OC)cc2)CC(C)C)CC1	-42.3
CC(C)OC(=O)c1ccc(NC(=O)c2ccco2)cc1	6.19
CC(C)Oc1ccc(N2CC(C(=O)Nc3ccc4c(c3)OCO4)CC2=O)cc1 (stereo not drawn)	5.88
CCN1C(=S)SC(=O)C1=C1C=C(C)N(Cc2ccco2)C(C)=C1	1.56
CS(=O)(=O)O.O.Oc1ccc2c3c1O[C@H]1c4oc5ccccc5c4C[C@@]4(O)[C@@H](C2)N(CC2CC2)CC[C@]314	-68.1
COCCNC(=S)Nc1ccc2nc(N3CCCC3)cc(C)c2c1	-50.5
Cc1ccc(C(=O)c2c3ccc(C(F)(F)F)cc3[n+]([O-])n2CCC(N)=O)cc1	-28.8
CCn1c(SCC(=O)N2CCCC2)nc2ccccc2c1=O	-7.76
Cc1ccc2c(CC(=O)N(C)c3c(N)n(Cc4ccccc4)c(=O)[nH]c3=O)coc2c1	8.06
COc1ccc(CN2CCCC(CNC(=O)c3ccc(F)cc3)C2)c(F)c1 (stereo not drawn)	-50.4
CCN1CCN(c2ncnc3scc(-c4ccc(C)cc4)c23)CC1	3.26
CCCn1c(=O)c(C(=O)c2ccccc2)nc2ccccc21	-0.484
CC(C)Oc1ccc(CN2CCC(n3nccc3NC(=O)CCc3ccccc3)CC2)cc1	-86.3
CCOc1ccc(-c2nc(-c3ccccc3C)no2)cc1	10.9
O=C(O)C(=O)O.c1ccc(CCN(Cc2ccccc2)C2CCN(C3CCCC3)CC2)cc1	-68.9
CC(C)=CCN1CCN(Cc2cccn2-c2ncccn2)CC1CCO (stereo not drawn)	-3.9
O=C(c1sc2cc([N+](=O)[O-])ccc2c1Cl)N1CCOCC1	0.235
CCC1CCCCN1CCCNC(=O)C1CCC(CNS(=O)(=O)c2c(C)cc(C)cc2C)CC1 (stereo not drawn)	-3.19
